Screens from PubChem.
This is a sample that favours compounds with a hit; in the whole collection about 2.8% have one here.
FH mod: Identification of activators of human fumarate hydratase by quantitative high-throughput screening. Fumarate hydratase, mitochondrial (Homo sapiens), P07954. FH coupled MDH/diaphorase resazurin fluorescence, 15 min. Potency, µM (doses to about 79.9 µM), for the others: at the top dose activity change, negative = inhibition, hits mostly inhibitors. 54,000 compounds, 0.22% hits; note: potency is the fitted concentration of half-maximal effect; % is set by controls: 0 for no effect and ±100 for the full control effect; the screen sought activators but most active calls are inhibition curves; nearly all actives have a fitted effect of over 45% in size
GALK inh: inhibitors of human galactokinase (GALK). Potency, µM (top dose mostly 57.5 µM), without a hit: at the top dose activity, negative = inhibition, actives largely listed as inhibitors. P51570. recombinant GALK, Kinase-Glo ATP luminescence, 1 h. 44,000 tested, under 10 active;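 note: plate controls were full GALK reaction for no effect and reaction lacking GALK for full effect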
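Luminescent ATP-depletion readout (Kinase-Glo Plus, 10 min) after 1 h RT reaction of 5 nM GALK, 35 uM ATP, 100 uM galactose, pH 8.0 HEPES buffer. Decreased kinase activity scored as inhibition.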
TSG101-PTAP inh: inhibitors of HIV-1 PTAP binding to human TSG101, validation; AID 1347069; Q99816; Potency, µM (doses to about 115 µM), hits mostly inhibitors; Fluorescence polarization, FITC-PTAP peptide/Tsg101, 20 min; 44,000 tested, under 10 active; note: potency is the fitted concentration of half-maximal effect; 0% is about no effect
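The Tsg101 binding domain, at 10 uM final, is mixed with compound and a FITC peptide bearing the PTAP motif (50 nM final). After 20 min at r.t., polarization is measured; actives defined by CRC class, efficacy cut-off 60% inhibition.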
GPR32 ag: GPR32 (DRV1) agonism, beta-arrestin recruitment; CHO-K1 GPR32 beta-arrestin PathHunter luminescence, 90 min; zero percent set by DMSO-only wells; activation, % at 76.9 µM; 48,000 compounds, 2.5% hits; AID 1346428;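 active = activation of at least 60% and not above a set upper limit, about 1 call in 100 departs from these limits; inconclusive = activation of 40% to 60%, or above that upper limit; inactive = activation under 40%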; note: 0% is about no effect
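Beta-arrestin recruitment read-out: luminescence from complemented beta-Gal in CHO-K1 GPR32 PathHunter cells, measured 1 h after detection reagent at ambient temperature following 90 min compound exposure at 37 °C; DMSO served as basal (EC0) control.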
GALC G270D up: galactocerebrosidase G270D activity enhancement, cell-based; Potency, µM (series often up to 57.5 µM), actives largely listed as activators; 145M-Twi-hGALC-G270D cells (Twitcher mouse brain line with human GALC G270D), HMU-beta-Gal fluorescence, 48 h; P54803; AID 1159614; 45,000 compounds, 0.1% hits; note: potency is the fitted concentration of half-maximal effect; 0% is about no effect; nearly all actives have a fitted effect of over 65% in size
Target sequence (P54803 whole entry G286D): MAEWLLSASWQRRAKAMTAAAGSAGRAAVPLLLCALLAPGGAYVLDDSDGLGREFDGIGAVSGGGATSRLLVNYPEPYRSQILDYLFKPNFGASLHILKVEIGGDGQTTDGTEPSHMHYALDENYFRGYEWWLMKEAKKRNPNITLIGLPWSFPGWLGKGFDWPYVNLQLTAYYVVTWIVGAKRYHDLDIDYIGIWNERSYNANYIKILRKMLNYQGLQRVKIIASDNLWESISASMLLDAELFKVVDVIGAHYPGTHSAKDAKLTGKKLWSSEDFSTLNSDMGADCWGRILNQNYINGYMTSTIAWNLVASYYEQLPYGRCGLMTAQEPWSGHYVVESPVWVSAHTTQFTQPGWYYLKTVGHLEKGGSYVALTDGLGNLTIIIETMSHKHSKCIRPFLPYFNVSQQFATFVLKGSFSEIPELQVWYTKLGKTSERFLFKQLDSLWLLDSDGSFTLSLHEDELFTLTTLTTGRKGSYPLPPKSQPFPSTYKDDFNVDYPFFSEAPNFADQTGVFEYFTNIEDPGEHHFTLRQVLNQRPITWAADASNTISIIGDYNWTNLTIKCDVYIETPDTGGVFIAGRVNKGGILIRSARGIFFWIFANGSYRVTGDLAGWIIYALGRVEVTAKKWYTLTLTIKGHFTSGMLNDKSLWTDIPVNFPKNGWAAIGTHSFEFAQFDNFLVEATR
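Live 145M-Twi cells (Twitcher mouse brain-derived, GALC-null) stably expressing human GALC-G270D, with a wild-type GALC line, were compound-treated. Residual GALC activity was then read as fluorescence from 0.1 mM final HMU-β-gal at pH 5.2; higher signal means activation.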
B2AR arrestin ag: ADRB2 beta-arrestin recruitment; HTLA Tango cells, beta-arrestin recruitment, luciferase luminescence, 18 h; Potency, µM (titrated, usually from 46.1 µM), hits mostly activators; 44,000 tested, under 10 active;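 note: potency is the fitted concentration of half-maximal effect; 0% = DMSO and full agonism = EC100 isoproterenol or metaproterenol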
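Ligand-induced beta-arrestin recruitment to recombinant beta2-AR is measured via a tTA-driven luciferase reporter in Tango cells after 18 hr compound exposure at 37 degrees C. Concentrations span up to 46 microM.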
Active calls of the source: *; i = inactive; ? = inconclusive; nt = no result given; ! = not active in a repeat; [ ] = dose if it differs, or a comment. Unless noted, calls come from the whole dose curve; as a rule, active = well fitted curve in the direction sought with a large enough effect; inconclusive = small, poorly fitted or top-dose-only effect, or another doubt; inactive = no such curve, though single readings can be large; an effect the other way counts as inactive or inconclusive.

SMILES	FH mod	GALK inh	TSG101-PTAP inh	GPR32 ag	GALC G270D up	B2AR arrestin ag
CN1CCc2cc(Cl)c(O)cc2[C@H]2c3ccccc3CC[C@@H]21	0%[53.3 µM]	nt	nt	34	i	nt
C[C@H]1C2Cc3ccc(O)cc3[C@@]1(C)CCN2CC1CC1	-13%[53.3 µM]	nt	nt	nt	nt	nt
CCC(C)(C)c1ccc(O)cc1	-12%[53.3 µM]	nt	nt	?	i	nt
CCOC(=O)C1(CCc2ccccc2)CCN(Cc2ccc(NC(C)=O)cc2)CC1	-1%	nt	nt	nt	nt	nt
N#Cc1cc2c(nc1SCC(=O)Nc1cccc(C(F)(F)F)c1)C1CCN2CC1	1%	-2%	i	64*	i	i
CC(C)(c1ccc(O)cc1)c1ccc(O)cc1	-8%	nt	nt	64*	i	nt
CCNC(=O)[C@H]1O[C@@H](n2cnc3c(N)ncnc32)[C@H](O)C1O (stereo not given in full)	4%[53.3 µM]	nt	nt	nt	nt	nt
Nc1ncnc2c1ncn2[C@@H]1O[C@H](COP(=O)(O)CP(=O)(O)OP(=O)(O)O)C(O)[C@H]1O (stereo not given in full)	-20%[53.3 µM]	nt	nt	nt	nt	nt
N#Cc1cccc(NC(=O)CSc2nc3c(cc2C#N)N2CCC3CC2)c1	-18%	2%	i	21	i	i
CC1=CC2/C=C(\C)CCCC(O)/C=C/C(=O)OC23C(=O)NC(CC(C)C)C3C1C (stereo not given)	1%[53.3 µM]	nt	nt	nt	nt	nt
CC(C)(C)CC(C)(C)c1ccc(O)cc1	?	nt	nt	116*!	i	nt
C[C@@H]1O[C@@H](O[C@H]2C[C@@H](O)[C@]3(CO)[C@H]4[C@H](O)C[C@]5(C)[C@@H](C6=CC(=O)OC6)CC[C@]5(O)[C@@H]4CC[C@]3(O)C2)[C@H](O)[C@H](O)[C@H]1O	6%[53.3 µM]	nt	nt	65*!	i	nt
O=c1c(O)c(-c2ccc(O)c(O)c2)oc2cc(O)cc(O)c12	?	nt	nt	109*!	i	nt
CCOC(=O)N1CCN(c2ncc3c(n2)CC(c2ccccc2O)CC3=O)CC1 (stereo not given)	-15%	1%	i	76*	i	i
C[C@@H]1O[C@@H](OC2CCC3(C=O)C(CCC4C3CCC3(C)C(C5=CC(=O)OC5)C(O)CC43O)C2)[C@H](O)[C@H](O)[C@H]1O[C@@H]1O[C@H](CO)[C@@H](O)[C@H](O)[C@H]1O (stereo not given in full)	-1%[20.6 µM]	nt	nt	nt	nt	nt
O=C(O)c1nn(Cc2ccc(Cl)cc2Cl)c2ccccc12	-22%[53.3 µM]	nt	nt	64*!	i	nt
CCCCCCCCCC(CC)c1ccc(S(=O)(=O)O)cc1 (stereo not given)	?	nt	nt	101*	i	nt
CCC(OC(C)=O)C(CC(C)NC)(c1ccccc1)c1ccccc1 (stereo not given)	4%	nt	nt	85*	i	nt
C[C@@H]1O[C@@H](O[C@H]2CC[C@@]3(C)C(CC[C@@H]4C3CC[C@]3(C)[C@@H](C5=CC(=O)OC5)CC[C@]43O)C2)[C@H](O)[C@H](O)[C@H]1O (stereo not given in full)	2%[53.3 µM]	nt	nt	nt	nt	nt
Cc1oc2cc3oc(=O)c(CCC(=O)N4CCCCC4)c(C)c3cc2c1C	nt	2%	i	87*	nt	i
C/C=C(\C)C(=O)O[C@H]1[C@H](OC(C)=O)[C@]2(CO)[C@H](O)[C@H](O)[C@]3(C)C(=CCC4[C@@]5(C)CC[C@H](O[C@@H]6O[C@H](C(=O)O)[C@@H](O)[C@H](O[C@@H]7OC[C@H](O)[C@H](O[C@@H]8OC[C@H](O)[C@H](O)[C@H]8O)[C@H]7O)[C@H]6O[C@@H]6O[C@H](CO)[C@@H](O)[C@H](O)[C@H]6O)C(C)(C)C5CC[C@]43C)[C@@H]2CC1(C)C (stereo not given in full)	0%[13.5 µM]	nt	nt	nt	nt	nt
Oc1ccc([C@H]2CNCc3c2ccc(O)c3O)cc1O	31µM*	nt	nt	-6	i	nt
CC(=O)O[C@H]1CN2CCC1CC2	8%	nt	nt	nt	nt	nt
CC(C)[C@H](NC(=O)c1nn(Cc2ccc(F)cc2)c2ccccc12)C(N)=O	2%	nt	nt	nt	nt	nt
CCCCCn1cc(C(=O)Cc2ccccc2OC)c2ccccc21	-9%	nt	nt	nt	nt	nt
SMILES	FH mod	GALK inh	TSG101-PTAP inh	GPR32 ag	GALC G270D up	B2AR arrestin ag
CCCN1CCc2cc(O)cc3c2[C@H]1Cc1ccc(O)c(O)c1-3	14µM*	nt	nt	21	nt	nt
O=C(NCCCNc1nc(Nc2ccc(N3CCOCC3)cc2)ncc1C1CC1)C1CCC1	0%	nt	nt	nt	nt	nt
CN1C2CCC1CC(OC(=O)N1Cc3ccccc3NC1=O)C2 (stereo not given)	2%	nt	nt	nt	nt	nt
CC(=O)OC1(c2ccccc2)CCN(CCc2ccccc2)CC1	0%	nt	nt	85*	i	nt
O=C(Nc1ccc(Br)cc1)c1cc(Br)cc(Br)c1O	-25%[53.3 µM]	nt	nt	82*	i	nt
O=C(CCc1nc(C2=CCN(Cc3cccc(Cl)c3)CC2)no1)Nc1ccccc1F	-18%	-6%	i	70*	i	i
CN1CCc2cc(O)cc3c2[C@H]1Cc1ccc(O)c(O)c1-3	14µM*	nt	nt	17	nt	nt
